# Assay results published in the supplement of paper PMC6555819.
# What was measured:
# Test in all cases: PBM binding z-score (relative to random genomic background probes); higher = stronger binding; sequences stand for … in GC…GCGATTGACAGCGTAGAATGAAGG
# [1] = tested on: FXR:RXRa (NR concentration 270 nM, RXRa partner concentration 90 nM)
# Procedure, shortened: (§1)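 Binding z-scores were set against random background probes. The data came from custom Agilent 4×180K protein-binding microarrays carrying double-stranded probes with 34-nt variable regions, incubated 1 h with ligand-free nuclear receptor dimers. Partner-specific antibodies detected binding, and scanned fluorescence was regression-normalized.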
# [2] = tested on: LXRa:RXRa (NR concentration 270 nM, RXRa partner concentration 90 nM)
# Procedure, shortened: as §1
# [3] = tested on: LXRa homodimer (NR concentration 270 nM)
# Procedure, shortened: as §1
# [4] = tested on: LXRb:RXRa (NR concentration 270 nM, RXRa partner concentration 90 nM)
# Procedure, shortened: as §1
# [5] = tested on: LXRb homodimer (NR concentration 270 nM)
# Procedure, shortened: as §1
# [6] = tested on: PPARa:RXRa (NR concentration 270 nM, RXRa partner concentration 90 nM)
# Procedure, shortened: as §1
# [7] = tested on: PPARg:RXRa (NR concentration 180 nM, RXRa partner concentration 90 nM)
# Procedure, shortened: as §1
# [8] = tested on: PPARg:RXRa 270nM:90nM, anti-RXR (NR concentration 270 nM, RXRa partner concentration 90 nM)
# Procedure, shortened: as §1
# [9] = tested on: PPARg:RXRa 30nM:10nM, anti-RXR (NR concentration 30 nM, RXRa partner concentration 10 nM)
# Procedure, shortened: as §1
# [10] = tested on: PPARg:RXRa 90nM:30nM, anti-RXR (NR concentration 90 nM, RXRa partner concentration 30 nM)
# Procedure, shortened: as §1
# [11] = tested on: PPARg:RXRa DBDmut IVT, anti-RXR (DBD mutation: RXRa K156A/R161A, NR concentration 270 nM, RXRa partner concentration 90 nM)
# Procedure, shortened: as §1
# [12] = tested on: PPARg:RXRa IVT, anti-PPARg (NR concentration 270 nM, RXRa partner concentration 90 nM)
# Procedure, shortened: as §1
# [13] = tested on: PPARg DBDmut:RXRa IVT, anti-PPARg (DBD mutation: PPARg1 K132A/R137A, NR concentration 270 nM, RXRa partner concentration 90 nM)
# Procedure, shortened: as §1
# [14] = tested on: PPARg DBDmut IVT, anti-PPARg (DBD mutation: PPARg1 K132A/R137A, NR concentration 270 nM)
# Procedure, shortened: as §1
# [15] = tested on: PPARg homodimer (NR concentration 180 nM)
# Procedure, shortened: as §1
# [16] = tested on: PXR:RXRa (NR concentration 270 nM, RXRa partner concentration 90 nM)
# Procedure, shortened: as §1
# [17] = tested on: PXR homodimer (NR concentration 270 nM)
# Procedure, shortened: as §1
# [18] = tested on: RARa:RXR (NR concentration 270 nM, RXRa partner concentration 90 nM)
# Procedure, shortened: as §1
# [19] = tested on: RARa homodimer (NR concentration 270 nM)
# Procedure, shortened: as §1
# [20] = tested on: RARb:RXRa (NR concentration 270 nM, RXRa partner concentration 90 nM)
# Procedure, shortened: as §1
Sequence,PBM binding z-score [1],PBM binding z-score [2],PBM binding z-score [3],PBM binding z-score [4],PBM binding z-score [5],PBM binding z-score [6],PBM binding z-score [7],PBM binding z-score [8],PBM binding z-score [9],PBM binding z-score [10],PBM binding z-score [11],PBM binding z-score [12],PBM binding z-score [13],PBM binding z-score [14],PBM binding z-score [15],PBM binding z-score [16],PBM binding z-score [17],PBM binding z-score [18],PBM binding z-score [19],PBM binding z-score [20]
ATCTCTAGGAAAAGATAGTTCAGTGAATGCAAAT,0.351,0.417,0.457,0.247,0.273,-0.0453,0.305,-0.0709,0.0801,-0.0493,-0.409,-0.0598,0.523,0.248,-0.459,0.432,0.918,-0.0188,1.07,0.49
CCGACTGGGGCATGAGGTTACCATAAGCCAGCCC,0.319,1.56,-0.254,0.386,-1.09,1.72,2.04,2.41,0.402,1.62,3.01,3.6,-1.07,-0.773,0.383,0.287,-0.219,1.06,-0.49,1.42
CCTACTGGGCCACGAAAGGTCATTTATTCAGTGA,3.85,5.32,6.04,4.6,1.31,4.47,4.58,4.66,1.87,4.02,5.5,5.64,-0.2,-0.0827,2.68,5.07,2.29,4.64,1.05,3.78
CCTTGTTGGTCAGGAGGTCACACACCGGATATGA,3.65,3.45,2.55,3.64,0.947,4.07,3.37,3.8,1.66,2.83,1.61,3.58,0.862,0.471,2.86,4.22,1.27,4.37,1.82,3.85
AGAACGAGGGCAATGAGTTGATAGGACGGGTGGC,0.234,0.0995,-0.497,-0.197,-0.468,1.05,1.48,0.681,0.137,0.397,3.48,2.09,0.826,0.0416,-0.0695,1.12,5.45,0.114,-0.321,2
GGAACGAGGGAAAAGTTGATAGCATCTGTCGACG,-0.286,-0.349,-0.321,-0.59,-0.568,1.15,2.04,3.68,1.71,3.49,-0.174,0.0196,-0.986,-1.13,-0.562,-0.557,-0.343,-0.659,-0.0387,-0.212
TGTCAAAGTTCAAAGGTAACGTGAGTATCCACAC,6.92,6.79,4.59,4.91,1.54,5.99,8.97,7.93,6.04,7.73,0.486,4.72,1.71,2.12,3.33,5.78,3.67,6.92,0.948,5.15
